Experimental data as given in the supplement of paper PMC7411054.

Assays:
Settings in all cases: treatment time: 24 h
A549-ACTB-RAB5A [1] = experiment: lowest phenotypically active concentration; higher = less potent
Outline: (§1)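 Cells from fifteen gene-edited reporter lines (A549, HepG2 and WPMY1) were treated for 24 h at 0.3, 1, 3 or 9 µM and imaged live, four wells per condition. Features were normalised per well to solvent control wells. A condition deviated if ≥3 of 4 wells passed the 95th percentile of control Euclidean distances and was reproducible if its median replicate Pearson correlation beat the 95th percentile of non-replicates; phenotypic activity needed both.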

A549-CANX-COX4 [2] = experiment: as above
Outline: as §1

A549-GM130-SQSTM1 [3] = experiment: as above
Outline: as §1

A549-TP53BP1-CLTA [4] = experiment: as above
Outline: as §1

A549-TUBA1B-RELA [5] = experiment: as above
Outline: as §1

HepG2-GM130-SQSTM1 [6] = experiment: as above
Outline: as §1

A549-ACTB-RAB5A [7] = experiment: phenotypically active (imaging signature differs from DMSO and reproducible) at any of 0.3-9 uM (binary (1 = active, 0 = inactive)); higher = active
Outline: as §1

A549-CANX-COX4 [8] = experiment: as above
Outline: as §1

A549-GM130-SQSTM1 [9] = experiment: as above
Outline: as §1

A549-TP53BP1-CLTA [10] = experiment: as above
Outline: as §1

A549-TUBA1B-RELA [11] = experiment: as above
Outline: as §1

HepG2-ACTB-RAB5A = experiment: as above
Outline: as §1

HepG2-CANX-COX4 = experiment: as above
Outline: as §1

HepG2-GM130-SQSTM1 [12] = experiment: as above
Outline: as §1

HepG2-TP53BP1-CLTA = experiment: as above
Outline: as §1

HepG2-TUBA1B-RELA = experiment: as above
Outline: as §1

WPMY1-CANX-COX4 = experiment: as above
Outline: as §1

WPMY1-GM130-SQSTM1 = experiment: as above
Outline: as §1

WPMY1-TP53BP1-CLTA = experiment: as above
Outline: as §1

WPMY1-TUBA1B-RELA = experiment: as above
Outline: as §1

Structure (SMILES)	lowest phenotypically active concentration (A549-ACTB-RAB5A [1])	lowest phenotypically active concentration (A549-CANX-COX4 [2])	lowest phenotypically active concentration (A549-GM130-SQSTM1 [3])	lowest phenotypically active concentration (A549-TP53BP1-CLTA [4])	lowest phenotypically active concentration (A549-TUBA1B-RELA [5])	lowest phenotypically active concentration (HepG2-GM130-SQSTM1 [6])	phenotypically active (A549-ACTB-RAB5A [7])	phenotypically active (A549-CANX-COX4 [8])	phenotypically active (A549-GM130-SQSTM1 [9])	phenotypically active (A549-TP53BP1-CLTA [10])	phenotypically active (A549-TUBA1B-RELA [11])	phenotypically active (HepG2-ACTB-RAB5A)	phenotypically active (HepG2-CANX-COX4)	phenotypically active (HepG2-GM130-SQSTM1 [12])	phenotypically active (HepG2-TP53BP1-CLTA)	phenotypically active (HepG2-TUBA1B-RELA)	phenotypically active (WPMY1-CANX-COX4)	phenotypically active (WPMY1-GM130-SQSTM1)	phenotypically active (WPMY1-TP53BP1-CLTA)	phenotypically active (WPMY1-TUBA1B-RELA)
C=CC(=O)Nc1cccc(Nc2nc(Nc3ccc(OCCOC)cc3)ncc2F)c1	3 µM	3 µM	9 µM	3 µM	9 µM	3 µM	1 (active)	1 (active)	1 (active)	1 (active)	1 (active)	1 (active)	1 (active)	1 (active)	1 (active)	1 (active)	1 (active)	1 (active)	1 (active)	1 (active)
CC(C)c1cc(-c2n[nH]c(=O)n2-c2ccc3c(ccn3C)c2)c(O)cc1O [ganetespib]	≤ 0.3 µM	≤ 0.3 µM	≤ 0.3 µM	≤ 0.3 µM	≤ 0.3 µM	≤ 0.3 µM	1 (active)	1 (active)	1 (active)	1 (active)	1 (active)	1 (active)	1 (active)	1 (active)	1 (active)	1 (active)	1 (active)	1 (active)	1 (active)	1 (active)
C[C@H]1COCCN1c1cc(C2(S(=O)(=O)C3CC3)CC2)nc(-c2ccc(NC(=S)NCCO)cc2)n1	≤ 0.3 µM	≤ 0.3 µM	≤ 0.3 µM	≤ 0.3 µM	≤ 0.3 µM	≤ 0.3 µM	1 (active)	1 (active)	1 (active)	1 (active)	1 (active)	1 (active)	1 (active)	1 (active)	1 (active)	1 (active)	1 (active)	1 (active)	1 (active)	1 (active)
C=CC(=O)N1CCC[C@@H](n2nc(-c3cccc(C(=O)Nc4ccc(C(C)C)c(C)c4)c3)c3c(N)ncnc32)C1	3 µM	3 µM	3 µM	3 µM	1 µM	1 µM	1 (active)	1 (active)	1 (active)	1 (active)	1 (active)	1 (active)	1 (active)	1 (active)	1 (active)	1 (active)	1 (active)	1 (active)	1 (active)	1 (active)
O=C1NCCN1CCN1CCC(c2cn(-c3ccc(F)cc3)c3ccc(Cl)cc23)CC1 [sertindole]	3 µM	3 µM	3 µM	9 µM	3 µM	3 µM	1 (active)	1 (active)	1 (active)	1 (active)	1 (active)	1 (active)	1 (active)	1 (active)	1 (active)	1 (active)	1 (active)	1 (active)	1 (active)	1 (active)
COc1cccc(-c2cc(F)ccc2[C@H]2Cc3nc(N)nc(C)c3C(=O)N2)n1	≤ 0.3 µM	≤ 0.3 µM	≤ 0.3 µM	≤ 0.3 µM	≤ 0.3 µM	≤ 0.3 µM	1 (active)	1 (active)	1 (active)	1 (active)	1 (active)	1 (active)	1 (active)	1 (active)	1 (active)	1 (active)	1 (active)	1 (active)	1 (active)	1 (active)
CCc1cccc(CC)c1NC(=O)N1Cc2[nH]nc(NC(=O)c3ccc(N4CCN(C)CC4)cc3)c2C1	≤ 0.3 µM	3 µM	1 µM	3 µM	1 µM	≤ 0.3 µM	1 (active)	1 (active)	1 (active)	1 (active)	1 (active)	1 (active)	1 (active)	1 (active)	1 (active)	1 (active)	1 (active)	1 (active)	1 (active)	1 (active)
CN(C)CC(=O)N1CCC[C@@H](n2nc(-c3ccc(Oc4ccccc4)cc3)c3c(N)ncnc32)C1	1 µM	9 µM	1 µM	9 µM	1 µM	3 µM	1 (active)	1 (active)	1 (active)	1 (active)	1 (active)	1 (active)	1 (active)	1 (active)	1 (active)	1 (active)	1 (active)	1 (active)	1 (active)	1 (active)
COc1cc(OC2CCN(C)CC2)ccc1Nc1ncc2c(n1)n(C1CCCC1)c(=O)n2C	3 µM	3 µM	3 µM	3 µM	3 µM	3 µM	1 (active)	1 (active)	1 (active)	1 (active)	1 (active)	1 (active)	1 (active)	1 (active)	1 (active)	1 (active)	1 (active)	1 (active)	1 (active)	1 (active)
O=C1Cc2c([nH]c3ccc(Br)cc23)-c2ccccc2N1 [Kenpaullone]	3 µM	3 µM	3 µM	3 µM	3 µM	3 µM	1 (active)	1 (active)	1 (active)	1 (active)	1 (active)	1 (active)	1 (active)	1 (active)	1 (active)	1 (active)	1 (active)	1 (active)	1 (active)	1 (active)
COc1ccc(S(=O)(=O)N(CCO)c2ccccc2CN(C)C/C=C/c2ccc(Cl)cc2)cc1	3 µM	9 µM	3 µM	9 µM	3 µM	9 µM	1 (active)	1 (active)	1 (active)	1 (active)	1 (active)	1 (active)	1 (active)	1 (active)	1 (active)	1 (active)	1 (active)	1 (active)	1 (active)	1 (active)
